Inconclusive results are not listed. Activity calls are given as the source filed them. The calls were made as follows, unless noted: active = hit-call score of the fitted dose curve at least 0.9, where 1 is the maximum; inactive = score below 0.9.
How the values were obtained:
[1] = read-out: E-selectin (Homo sapiens) (UniProt P16581); assay: BSK_3C_Eselectin: BioMAP Diversity Plus: 3C Assay for Eselectin Biomarker Activity (AID 2283015); settings: primary human endothelial cells (HUVEC); actives raise or lower the signal
Outline: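 ELISA read-out of E-selectin on endothelial monolayers after 24 h chemical treatment. Human umbilical vein primary cells served as the system, with DMSO defining baseline activity for bidirectional fitting.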

[2] = read-out: Interleukin-1 alpha (IL1a), IL1A (gene 3552); assay: BSK_BE3C_IL1a: BioMAP Diversity Plus: BE3C Assay for Interleukin-1 alpha (IL1a) Biomarker Activity (AID 2283016); settings: primary human bronchial epithelial cells; actives raise or lower the signal
Outline: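 Human primary bronchial epithelial cells, 24 h chemical exposure; IL-1a quantified by ELISA, fitted bidirectionally against DMSO. Cytotoxicity assessed in parallel by SRB total-protein staining at the time of measurement.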

[3] = read-out: Monocyte Chemoattractant Protein-1 (MCP1), CCL2 (gene 6347); assay: BSK_3C_MCP1: BioMAP Diversity Plus: 3C Assay for Monocyte Chemoattractant Protein-1 (MCP1) Biomarker Activity (AID 2283017); settings: primary human endothelial cells (HUVEC); actives raise or lower the signal
Outline: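 ELISA read-out of MCP-1 from human umbilical vein endothelial cell cultures harvested 24 h post-dosing. Gain or loss of signal was fitted relative to DMSO.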

[4] = read-out: Monocyte Chemoattractant Protein-1 (MCP1), CCL2 (gene 6347); assay: BSK_4H_MCP1: BioMAP Diversity Plus: 4H Assay for Monocyte Chemoattractant Protein-1 (MCP1) Biomarker Activity (AID 2283018); settings: primary human endothelial cells (HUVEC); actives raise or lower the signal
Outline: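 Human umbilical vein endothelial cells (4H system) exposed to chemicals for 24 h in 96-well format. MCP-1 measured by ELISA; bidirectional fitting against DMSO, with SRB total-protein staining in parallel cultures for cytotoxicity.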

[5] = read-out: Human Leukocyte Antigen - DR isotype (HLADR), HLA-DRA (gene 3122); assay: BSK_3C_HLADR: BioMAP Diversity Plus: 3C Assay for Human Leukocyte Antigen - DR isotype (HLADR) Biomarker Activity (AID 2283019); settings: primary human endothelial cells (HUVEC); actives raise or lower the signal
Outline: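 ELISA readout of surface HLA-DR on human umbilical vein endothelium, taken 24 h after chemical treatment. Gain- and loss-of-signal were both fitted relative to DMSO.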

[6] = read-out: Interleukin-8 (IL8), CXCL8 (gene 3576); assay: BSK_3C_IL8: BioMAP Diversity Plus: 3C Assay for Interleukin-8 (IL8) Biomarker Activity (AID 2283020); settings: primary human endothelial cells (HUVEC); actives raise or lower the signal
Outline: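 Primary human umbilical vein endothelial cells were dosed for 24 h. IL-8 was quantified by ELISA and fitted bidirectionally against DMSO. Cytotoxicity was assessed in parallel cultures by SRB staining at 560 nm.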

[7] = read-out: Monokine induced gamma interferon (MIG), CXCL9 (gene 4283); assay: BSK_3C_MIG: BioMAP Diversity Plus: 3C Assay for Monokine induced gamma interferon (MIG) Biomarker Activity (AID 2283021); settings: primary human endothelial cells (HUVEC); actives raise or lower the signal;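 as to AC50: MIG protein level measured by immunoassay in the treated endothelial cultures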
Outline: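 HUVEC primary endothelial cultures dosed with chemical; MIG quantified by ELISA at 24 h. Data fitted bidirectionally against DMSO control, with parallel SRB total-protein staining for cytotoxicity.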

[8] = biological target: human Vitamin D Receptor (VDR), VDR (gene 7421) (UniProt P11473); assay: ATG_VDR_TRANS: Attagene TRANS-FACTORIAL HepG2 Assay for human Vitamin D Receptor (VDR) (AID 2283022; active = hit-call score of the fitted dose curve at least 0.9, where 1 is the maximum)
Outline: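 Steps: transfect HepG2 with GAL4-UAS-driven reporter constructs; dose compounds 24 h; isolate RNA, reverse-transcribe, PCR-amplify with 6-FAM-labelled primer extension and HpaI digestion; quantify fragments by capillary electrophoresis relative to DMSO.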

[9] = BSK_3C_SRB: Viability Assessment in the BioMAP Diversity Plus: 3C Assay (AID 2283023); settings: primary human endothelial cells (HUVEC);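 also: fitted both ways against DMSO so a hit may be signal rise or drop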
Outline: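 Absorbance at 560 nm of sulforhodamine B-stained (0.1%) total protein served as a cytotoxicity readout in human umbilical vein endothelial cells, 24 h after chemical treatment. Signal was fitted bidirectionally relative to DMSO.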

[10] = read-out: Matrix Metallopeptidase 1 (MMP1), MMP1 (gene 4312); assay: BSK_BE3C_MMP1: BioMAP Diversity Plus: BE3C Assay for Matrix Metallopeptidase 1 (MMP1) Biomarker Activity (AID 2283024); settings: primary human bronchial epithelial cells; actives raise or lower the signal
Outline: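 Human primary bronchial epithelial cells (BE3C system) dosed for 24 h; MMP-1 quantified by ELISA. Bidirectional fit against DMSO; cytotoxicity tracked in parallel cultures by SRB total-protein staining.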

[11] = BSK_3C_Vis: BioMAP Diversity Plus: 3C Assay for Morphology Visualization (AID 2283025); settings: primary human endothelial cells (HUVEC);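 also: fitted both ways so gain or loss versus DMSO counts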;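 as to AC50: light microscopy image of cell morphology used as background control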
Outline: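 Human umbilical vein endothelial cell morphology was inspected by light microscopy 24 h after chemical dosing; scored bidirectionally relative to DMSO.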

[12] = read-out: Pselectin, SELP (gene 6403); assay: BSK_4H_Pselectin: BioMAP Diversity Plus: 4H Assay for Pselectin Biomarker Activity (AID 2283026); settings: primary human endothelial cells (HUVEC); actives raise or lower the signal
Outline: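 Primary human umbilical vein endothelial cells were treated 24 h, and cell-surface P-selectin was then quantified by ELISA. Bidirectional fit versus DMSO; cytotoxicity checked in parallel cultures by SRB total-protein staining.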

[13] = BSK_4H_SRB: Viability Assessment in the BioMAP Diversity Plus: 4H Assay (AID 2283027); settings: primary human endothelial cells (HUVEC);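 also: cells exposed to compound for 24 h before staining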;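 as to AC50: curves fitted both ways versus DMSO so AC50 may be loss or gain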
Outline: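 Human umbilical vein endothelial cells, 24 h after chemical dosing; total protein measured by 0.1% sulforhodamine B staining after 10% TCA fixation, read at 560 nm. Bidirectional fitting against DMSO.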

[14] = read-out: Thrombomodulin, THBD (gene 7056); assay: BSK_3C_Thrombomodulin: BioMAP Diversity Plus: 3C Assay for Thrombomodulin Biomarker Activity (AID 2283029); settings: primary human endothelial cells (HUVEC); actives raise or lower the signal
Outline: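 Human umbilical vein endothelial cells were exposed to chemicals for 24 h; cell-surface thrombomodulin quantified by ELISA, with bidirectional fitting against DMSO baseline.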

[15] = read-out: Urokinase-type plasminogen activator receptor (uPAR), PLAUR (gene 5329); assay: BSK_4H_uPAR: BioMAP Diversity Plus: 4H Assay for Urokinase-type plasminogen activator receptor (uPAR) Biomarker Activity (AID 2283030); settings: primary human endothelial cells (HUVEC); actives raise or lower the signal
Outline: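 Cell-surface uPAR ELISA signal, measured 24 h after dosing human umbilical vein endothelial cells, was analyzed with bidirectional fitting relative to DMSO. Parallel SRB staining of total protein tracked overt cytotoxicity.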

[16] = biological target: human Thyroid Receptor alpha (THRa1), THRA (gene 7067) (UniProt P10827); assay: ATG_THRa1_TRANS: Attagene TRANS-FACTORIAL HepG2 Assay for human Thyroid Receptor alpha (THRa1) (AID 2283014; active = hit-call score of the fitted dose curve at least 0.9, where 1 is the maximum)
Outline: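 Reporter transcript induction, read by capillary electrophoresis of 6-FAM-labelled RT-PCR products, reflects activity of a transfected THRa1-Gal4 fusion in HepG2 liver cells. Cells were dosed for 24 h; activity was fitted in the positive direction against DMSO.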

Measured: AC50

Sequence of human Vitamin D Receptor (VDR), VDR (gene 7421) (P11473 whole entry, looked up, the tested form may be a part): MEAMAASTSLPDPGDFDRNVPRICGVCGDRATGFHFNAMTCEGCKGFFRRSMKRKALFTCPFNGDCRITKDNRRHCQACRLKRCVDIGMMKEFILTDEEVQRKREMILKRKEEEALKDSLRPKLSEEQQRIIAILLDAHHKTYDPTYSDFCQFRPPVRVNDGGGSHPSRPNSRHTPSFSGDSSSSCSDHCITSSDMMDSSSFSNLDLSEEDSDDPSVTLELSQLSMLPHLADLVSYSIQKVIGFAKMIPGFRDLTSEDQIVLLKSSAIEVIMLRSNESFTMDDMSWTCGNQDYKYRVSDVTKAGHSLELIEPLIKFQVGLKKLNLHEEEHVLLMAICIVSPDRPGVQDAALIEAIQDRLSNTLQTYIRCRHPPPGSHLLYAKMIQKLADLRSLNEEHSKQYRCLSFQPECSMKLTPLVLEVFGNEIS
Sequence of E-selectin (Homo sapiens) (P16581 whole entry, looked up): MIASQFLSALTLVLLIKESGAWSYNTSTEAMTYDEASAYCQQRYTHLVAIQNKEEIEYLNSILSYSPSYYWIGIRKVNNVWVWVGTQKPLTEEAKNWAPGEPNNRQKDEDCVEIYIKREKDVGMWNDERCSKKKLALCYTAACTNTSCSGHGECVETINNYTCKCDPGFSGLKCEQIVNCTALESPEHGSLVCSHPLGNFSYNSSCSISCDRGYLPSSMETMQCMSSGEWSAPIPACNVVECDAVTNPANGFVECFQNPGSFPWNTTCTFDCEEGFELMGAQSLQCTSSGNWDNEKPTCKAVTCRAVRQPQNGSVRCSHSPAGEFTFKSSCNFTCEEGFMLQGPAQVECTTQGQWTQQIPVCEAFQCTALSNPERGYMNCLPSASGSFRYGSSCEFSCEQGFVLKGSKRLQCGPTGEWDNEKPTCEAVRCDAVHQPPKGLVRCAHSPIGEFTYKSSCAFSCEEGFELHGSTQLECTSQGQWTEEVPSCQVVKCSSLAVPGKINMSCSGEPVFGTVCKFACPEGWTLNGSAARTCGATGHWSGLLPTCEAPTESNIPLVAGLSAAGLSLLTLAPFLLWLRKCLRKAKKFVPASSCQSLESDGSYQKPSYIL
Sequence of human Thyroid Receptor alpha (THRa1), THRA (gene 7067) (P10827 whole entry, looked up, the tested form may be a part): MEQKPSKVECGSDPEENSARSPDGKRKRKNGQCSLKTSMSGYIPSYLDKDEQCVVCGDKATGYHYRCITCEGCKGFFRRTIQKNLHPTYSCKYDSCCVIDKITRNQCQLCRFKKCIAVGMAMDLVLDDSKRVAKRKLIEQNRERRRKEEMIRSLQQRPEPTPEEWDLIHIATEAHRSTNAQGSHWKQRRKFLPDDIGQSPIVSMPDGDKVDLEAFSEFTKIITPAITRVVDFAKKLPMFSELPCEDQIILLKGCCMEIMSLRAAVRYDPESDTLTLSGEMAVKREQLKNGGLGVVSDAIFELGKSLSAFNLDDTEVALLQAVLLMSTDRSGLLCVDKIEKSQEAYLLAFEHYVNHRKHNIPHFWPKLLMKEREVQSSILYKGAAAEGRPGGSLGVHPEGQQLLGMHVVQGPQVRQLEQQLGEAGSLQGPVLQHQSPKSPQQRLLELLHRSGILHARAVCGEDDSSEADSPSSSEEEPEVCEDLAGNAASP

CC1CCC(C(C)CS)CC1S (configuration not stated)
active: [1] 30.6 µM | [2] 20 µM | [3] 20 µM | [4] 20 µM | [5] 35.1 µM | [7] 36.9 µM | [9] 20 µM | [10] 36.6 µM | [11] 37.1 µM | [12] 23.9 µM | [13] 30.9 µM | [15] 36.4 µM
inactive: [6] | [8] | [14]

O=c1[nH]c(=O)n([C@H]2CCCO2)cc1F
inactive: [16]

OCCN1CCNCC1
inactive: [8]

CC1COc2ccccc2N1C(=O)C(Cl)Cl (configuration not stated)
active: [1] 20 µM | [2] 5.26 µM | [5] 7.04 µM | [9] 7.57 µM | [11] 5.21 µM | [12] 4.69 µM | [13] 2.79 µM
not listed: [10]
inactive: all other assays above

NC(=O)Nc1ccc(Cl)cc1
inactive: [16]

CCCCCCCCCC=O
active: [5] 32.3 µM
not listed: [8] | [16]
inactive: all other assays above
